Source: PubChem (several laboratories)
Hits are enriched below; roughly 5.1% of the tested compounds scored in any of these assays.
ANO1 block – TMEM16A chloride channel inhibitors, primary screen, cell-based, HTS | HEK293 TMEM16A/YFP iodide influx fluorescence, ionomycin | normalized B-score (activity score, 25-100; higher = stronger inhibition) at 10 µM | hit rate 1.2% among 310,000;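 active = ratio plate-corrected score three or more library SD toward inhibition, starting fluorescence score within five deviations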;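 note: score derived from kinetic fluorescence span divided by baseline fluorescence per well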
Target sequence (Q8BHY3 whole entry, looked up): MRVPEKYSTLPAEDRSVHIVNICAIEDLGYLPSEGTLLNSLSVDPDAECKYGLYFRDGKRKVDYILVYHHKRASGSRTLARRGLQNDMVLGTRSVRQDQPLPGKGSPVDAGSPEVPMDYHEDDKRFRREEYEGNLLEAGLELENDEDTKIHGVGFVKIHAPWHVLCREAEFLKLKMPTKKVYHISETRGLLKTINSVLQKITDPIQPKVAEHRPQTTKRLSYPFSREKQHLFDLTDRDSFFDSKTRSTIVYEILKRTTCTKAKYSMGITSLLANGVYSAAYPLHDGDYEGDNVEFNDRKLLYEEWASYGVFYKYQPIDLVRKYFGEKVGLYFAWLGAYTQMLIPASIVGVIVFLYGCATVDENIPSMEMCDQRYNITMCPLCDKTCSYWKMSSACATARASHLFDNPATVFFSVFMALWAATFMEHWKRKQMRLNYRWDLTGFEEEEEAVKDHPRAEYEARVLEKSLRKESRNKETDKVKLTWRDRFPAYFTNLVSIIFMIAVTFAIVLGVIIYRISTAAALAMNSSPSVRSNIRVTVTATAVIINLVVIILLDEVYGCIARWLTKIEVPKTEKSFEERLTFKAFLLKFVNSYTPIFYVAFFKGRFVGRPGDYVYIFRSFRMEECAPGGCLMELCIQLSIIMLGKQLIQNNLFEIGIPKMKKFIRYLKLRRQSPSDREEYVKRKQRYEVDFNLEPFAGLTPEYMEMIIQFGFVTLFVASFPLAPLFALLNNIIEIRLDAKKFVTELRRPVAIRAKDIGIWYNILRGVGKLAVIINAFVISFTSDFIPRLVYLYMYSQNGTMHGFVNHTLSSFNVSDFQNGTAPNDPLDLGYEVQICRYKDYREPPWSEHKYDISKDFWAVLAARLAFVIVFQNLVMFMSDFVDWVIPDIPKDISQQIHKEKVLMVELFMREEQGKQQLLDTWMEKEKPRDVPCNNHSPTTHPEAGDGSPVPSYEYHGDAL
MPTP inh – mitochondrial permeability transition pore inhibitors, primary screen, biochemical, isolated mouse mitochondria, absorbance; hit rate 1.4% among 360,000; AID 602449, 2012; inhibition, % at 10 µM; Ca2+ swelling absorbance, 30 min;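 active = inhibition of 50% or more, scaled per plate between neutral and stimulator controls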
CRFBP-R2 agonist – agonists of CRF-BP/CRF-R2 complex, primary screen, cell-based, HEK293, calcium dye fluorescence, uHTS. CRF-binding protein / CRF receptor 2 complex (human). calcium dye fluorescence (FLIPR); percent of saturating CRF peptide response. activation, % at 13.2 µM. hit rate 0.46% among 350,000;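 active = activation of at least 50%, plus an integration ratio under a set limit after plate pattern correction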
ANO1 activ – TMEM16A chloride channel activators or potentiators, primary screen, cell-based, HTS; Anoctamin-1 (Mus musculus), Q8BHY3; HEK293 TMEM16A/YFP-H148Q/I152L, iodide quench fluorescence; hits give low values; B-score at 10 µM; hit rate 0.3% among 340,000; AID 623877, 2012;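 active = fluorescence-ratio B-score plate-corrected deviation score at least 3 library SD below zero, with starting fluorescence score within 5 deviations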;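 note: channel opened by trigger with iodide after compound preincubation; score built on the fluorescence ratio of max minus min over baseline; more negative score means more quench and so TMEM16A activation or potentiation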
GRIN3A LBD mod – binders of NR3A ligand-binding domain, primary screen, biophysical, differential scanning fluorimetry, uHTS | Glutamate receptor ionotropic, NMDA 3A (GRIN3A) ligand-binding domain | NR3A LBD differential scanning fluorimetry, Tm shift; 0% = protein alone, 100% = glycine-bound protein | Tm shift relative to glycine control, % at 25 µM | hit rate 2.5% among 340,000 | AID 1259313, 2017;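 active = melting temperature shift of at least 10% of the positive control shift, at one fixed dose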
CRFBP-R2 block – antagonists of CRF-BP/CRF-R2 complex, primary screen, cell-based, HEK293, calcium dye fluorescence, uHTS. CRF-induced calcium fluorescence. inhibition, % at 11.8 µM. hit rate 0.59% among 350,000. AID 588475, 2011;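 active = inhibition of the ligand-induced calcium signal above about 50% at the single tested concentration, limit read from the data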
MPTP counter – fluorescence retest of MPTP screen hits in isolated mitochondria, single concentration | AID 624504, 2012 | inhibition, % at 10 µM | membrane potential, Rhodamine 123 fluorescence | shares compounds with MPTP inh | hit rate 78% among 5,000; in the data active = inhibition above about 22%
MPTP swell DR – mitochondrial permeability transition pore inhibitors, dose response, biochemical, absorbance, uHTS hits; shares compounds with MPTP inh; isolated mitochondria swelling; IC50, µM; hit rate 58% among 780; in the data active = IC50 below about 20 µM
MPTP cs DR – fluorescent counter-screen in isolated mitochondria, dose response, counter-screen for MPTP inhibitor project, biochemical, fluorescence, uHTS hits; shares compounds with MPTP inh; isolated mitochondria counterscreen, fluorescence read-out; IC50, µM; hit rate 49% among 780; AID 651564, 2012; in the data active = IC50 below about 80 µM
Large screens that a line does not name were inactive (follow-up assays come after a bar, where shown); ! = repeats disagree.

COc1ccc(NC(=O)N2CCC(CO)(CC3CCCCO3)CC2)c(OC)c1 (stereo unspecified)	none
S=C(Nc1ccccc1)Nc1ccc(Cl)cc1Cl	MPTP inh 61 | MPTP counter 79
CC12CCC(=O)C=C1CCC1C2CCC2(C)C(c3csc(N)n3)CCC12 (stereo unspecified)	MPTP inh 87 (no result: ANO1 block) | MPTP counter 92
CCOC(=O)NC(NC(=S)Nc1ccccc1[N+](=O)[O-])C(Cl)(Cl)Cl (stereo unspecified)	none
O=[N+]([O-])c1ccc2c(c1)C(=NO)c1cc(Cl)c(Cl)cc1-2	MPTP inh 61 (no result: ANO1 block) | MPTP counter 36
CCCCNC(=S)Nc1ccc(Cl)cc1	MPTP inh 83 | MPTP counter 81
c1ccc(CC2CCN(c3ncnc4sccc34)CC2)cc1	MPTP inh 100, ANO1 activ -40 (no result: ANO1 block) | MPTP counter 98
CCc1nn2c(=O)c(S(=O)(=O)Nc3ccc(C(C)C)cc3)c(C)nc2s1	none
O=C(Nc1ccc2nc3ccccc3nc2c1)c1ccc(Br)cc1	none
CCN(CC)CCSC(=O)C(c1ccccc1)c1ccccc1	MPTP inh 65 (no result: ANO1 block, CRFBP-R2 agonist, ANO1 activ, GRIN3A LBD mod, CRFBP-R2 block) | MPTP counter inactive | MPTP swell DR inactive | MPTP cs DR inactive
CC1(C)OC2OC(C3COC(=O)O3)C(OC(=O)c3ccccc3)C2O1 (stereo unspecified)	none (no result: ANO1 block)
O=C1c2ccccc2C2=Nc3ccccc3SC(c3ccc(Cl)cc3)C12 (stereo unspecified)	MPTP inh 89 | MPTP counter 56
O=C(/C(Br)=C/Nc1cc(Cl)ccc1Cl)C(F)(F)F	MPTP inh 96 | MPTP counter 93
Cc1ccc(Cl)cc1N1CCN(C(=O)c2ccccc2SCC(=O)N2CCCC2)CC1	none (no result: ANO1 block)
O=C(Nc1ccc(Cl)c(Cl)c1)Nc1nc(-c2ccccc2)cs1	MPTP inh 73.5, GRIN3A LBD mod 159.9 | MPTP counter 73.3
FC(F)(F)c1cccc(NC(=S)Nc2ccc(Cl)cc2Cl)c1	ANO1 block 100, MPTP inh 98 | MPTP counter 109
COc1ccc(NS(=O)(=O)c2ccc(-c3coc(C)n3)cc2)cc1OC	MPTP inh 98 (no result: GRIN3A LBD mod) | MPTP counter 83
CN(Cc1ccco1)S(=O)(=O)c1ccc(CN2C(=O)c3cccnc3C2=O)s1	none
Cc1cccc(C)c1NC(=S)NCCSc1ccc(Cl)cc1	MPTP inh 82.1 | MPTP counter 86.3
CSCCC(NC(=O)c1ccccc1Br)C(=O)N1CCN(C/C=C/c2ccccc2)CC1 (stereo unspecified)	none (no result: ANO1 block)
O=C(CSc1nc2ccc([N+](=O)[O-])cc2[nH]1)NC1CCCCCC1	ANO1 block 100, MPTP inh 95 | MPTP counter 80
S=C(NCCCc1ccccc1)Nc1ccccc1Cl	MPTP inh 86, GRIN3A LBD mod 18 | MPTP counter 100
Cc1cccc(OCCNc2ccc([N+](=O)[O-])cn2)c1	none
O=C1C=C(c2c(O)ccc3ccccc23)c2ccccc2C1=O	MPTP inh 65 (no result: ANO1 block) | MPTP counter 50
COc1cccc(C(=O)Nc2nnc(S(=O)(=O)N(C)Cc3ccc(F)cc3)s2)c1	MPTP inh 56 | MPTP counter 80
O=C(CCCN1CCC(O)(c2cccc(C(F)(F)F)c2)CC1)c1ccc(F)cc1	none
O=C(Nc1cccc(C(F)(F)F)c1)c1cc2c(=O)c3ccccc3oc2nc1C(F)(F)F	MPTP inh 75 | MPTP counter 53
Cc1ccc(OCC(=O)N/N=C\c2ccc(O)cc2)c([N+](=O)[O-])c1	none
CN1CCN(/N=C/c2c3ccccc3c(Cl)c3ccccc23)CC1	MPTP inh 90.6 | MPTP counter inactive
COc1cc(/C=C(\C#N)C(=O)Nc2cccc(C(=O)O)c2)ccc1OCc1ccc(F)cc1	none
c1ccc(CNc2nc(N3CCN(Cc4ccccc4)CC3)nc3ccccc23)cc1	MPTP inh 52.8 | MPTP counter 80.6
CCOC(=O)/C(C#N)=C1/C=C(C)NC(c2ccccc2O)=N1	MPTP inh 94, GRIN3A LBD mod 14 | MPTP counter 89
CCc1ccc(Nc2cc(C(=O)NCCCN3CCOCC3)c3ccccc3n2)cc1	MPTP inh 52 | MPTP counter inactive | MPTP swell DR inactive | MPTP cs DR inactive
CC(=O)c1cccc(NC(=O)C(C)OC(=O)c2cccc(S(=O)(=O)N3CCN(C)CC3)c2)c1 (stereo unspecified)	none (no result: ANO1 block)
Cc1cc(Cn2nnc3ccccc32)c(O)c(C(C)(C)C)c1	MPTP inh 52.9 | MPTP counter 94.0
O=C(Cn1c(=O)cnc2ccccc21)Nc1cccc(S(=O)(=O)N2CCOCC2)c1	none (no result: ANO1 block)
O=C(CSc1nnc(CNC(=O)c2c(F)cccc2F)o1)NCc1ccc2c(c1)OCO2	none (no result: ANO1 block, ANO1 activ, GRIN3A LBD mod)
CCCCCCCCCCCC1N=C(N)NC(CCCO)=C1C(=O)OC (stereo unspecified)	MPTP inh 79 (no result: ANO1 block) | MPTP counter inactive
Cc1cccc(Oc2cc(NC(=O)Cn3cnc([N+](=O)[O-])n3)cc([N+](=O)[O-])c2)c1	MPTP inh 77.2, GRIN3A LBD mod 27.4 | MPTP counter 66.0
COc1cccc(C(O)c2nc(-c3cccc(C#N)c3)cs2)c1 (stereo unspecified)	none (no result: ANO1 block, CRFBP-R2 agonist, ANO1 activ, GRIN3A LBD mod, CRFBP-R2 block)
CC(=O)Nc1sc2c(c1C#N)CCCC2	none
S=C(Nc1ccc(Cl)cc1)Nc1ccc2cn[nH]c2c1	MPTP inh 92.7, GRIN3A LBD mod 25.6 | MPTP counter 88.5
CCN(CC)S(=O)(=O)c1ccc(N2CC(C(=O)NCCc3c[nH]c4ccccc34)CC2=O)cc1 (stereo unspecified)	none (no result: ANO1 block)
CSCc1c(C(=O)OCC(=O)NC2CCCCC2)oc2ccccc12	none (no result: ANO1 block)
O=C(Nc1cc(Cl)cc(Cl)c1)Nc1cnccn1	MPTP inh 62.2 | MPTP counter 101.3
